Screening data as filed in PubChem BioAssay.
Shiga inhibitor: blocks Shiga toxin action in Vero cells; Vero cells, Shiga toxin protein synthesis inhibition reporter; inhibition, % at 38.7 µM; 290,000 tested, 9.2% active; in the data active = inhibition mostly above about 28%, no sharp cut-off; inactive = mostly below about 43%; also: 0% is about no effect
Pf growth 96h: P. falciparum growth inhibition at 96 hour, primary screen for plastid delayed-death inhibitors | AID 504834 | Potency, µM (titrated, usually from 28.7 µM), for the others: top-dose activity change, negative = inhibition, most hits filed as inhibitors | P. falciparum luciferase reporter growth, 96 h | 320,000 tested, 6.9% active; also: potency is read from the fitted curve at half-maximal effect; % is scaled to controls: 0 for no effect and ±100 for the full control effect
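P. falciparum expressing integrated firefly luciferase, in erythrocytes at 2% hematocrit, 0.05% parasitemia, incubated with compounds 96 h at 37 C, 5% CO2. Growth inhibition read as loss of luminescence; two-generation exposure targets delayed-death apicoplast inhibitors.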
Pf growth 48h: P. falciparum growth inhibition at 48 hours (one generation); P. falciparum luciferase growth in erythrocytes, 48 h; Potency, µM (top dose mostly 28.7 µM), inactives show at the top dose activity change, negative = inhibition, hits mostly inhibitors; 310,000 tested, 5.9% active; AID 504832; also: potency is read from the fitted curve at half-maximal effect; % is scaled to controls: 0 for no effect and ±100 for the full control effect
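Read-out is firefly luciferase luminescence from an integrated reporter in P. falciparum, so falling signal marks reduced parasite growth. Infected erythrocytes were at 2% hematocrit and 0.1% parasitemia (final) in Albumax-supplemented RPMI 1640.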
CHX counter: affects cycloheximide protein synthesis inhibition readout, counter-screen; AID 2314; cell reporter, cycloheximide protein synthesis inhibition counterscreen; 300,000 tested, 12% active; max response, %; in the data active = max response mostly above about 13%, no sharp cut-off; inactive = mostly below about 14%; also: read at 38.3 µM for the half of the compounds with a filed dose; 0% is about no effect
Marburg entry inh: Marburg virus entry inhibition. Potency, µM (series often up to 37.8 µM), for the others: top-dose activity change, negative = inhibition, usual class: inhibitors. 300,000 tested, 1.8% active. Marburg virus pseudotyped entry inhibition, cell reporter; calls by dose curve; tested in HEK293 cells; also: potency is read from the fitted curve at half-maximal effect; % is scaled to controls: 0 for no effect and ±100 for the full control effect
Lassa entry inh: Lassa virus entry inhibition; Lassa virus pseudotype entry inhibition, cell reporter; Potency, µM (titrated, usually from 37.9 µM), without a hit: at the top dose activity change, negative = inhibition, hits mostly inhibitors; 300,000 tested, 1.2% active; AID 540256; calls by dose curve; tested in HEK293 cells; also: potency is read from the fitted curve at half-maximal effect; % is scaled to controls: 0 for no effect and ±100 for the full control effect; nearly all actives have a fitted effect of over 50% in size
An asterisk follows results filed as active; ? = inconclusive; . = no result given; [ ] = dose if it differs, or a comment. A selection: hits, their analogues and other compounds. The true share with any hit is near 19%. Unless noted, calls follow the shape of the dose curve; as a rule, active = well fitted inhibition curve with a large enough effect; inconclusive = small, poorly fitted or top-dose-only effect, or another doubt; inactive = no such curve, though single readings can be large or run the other way.

SMILES	Shiga inhibitor	Pf growth 96h	Pf growth 48h	CHX counter	Marburg entry inh	Lassa entry inh
CCCC(O)(c1ccc(CC)cc1)C(CN1CCOCC1)c1ccccc1 (stereo not drawn)	-5	0%	0.93µM*	-6	?	?
COc1cccc(Nc2c(F)c(OC)c(F)c(F)c2C(=O)O)c1	-7	4%	52%	1	?	9%
CCn1cc(C(=O)OCC(=O)Nc2c(C)n(C)n(-c3ccccc3)c2=O)c(=O)c2ccc(C)nc21	-3	2%	13%	-3	?	-25%
O=C(O)/C=C\C(=O)NCc1cccnc1	-15	2.6µM*	19%	-3	.	.
COc1ccc(NC(=O)c2sc3nc4c(cc3c2N)CN(Cc2ccccc2)CC4)cc1	.	.	.	.	?	5%[46.1 µM]
CCN(CC(=O)Nc1ccc(NC(C)=O)cc1)C(=O)c1oc2c(ccc3ccccc32)c1C	.	12µM*	?	.	11%[46.1 µM]	-15%
CCOc1cc(CNc2ccc3c(c2)OCCO3)cc(Br)c1OC	6	?	.	11	?	?
O=C(NCCc1ccccc1)c1ccncc1	95*	.	124%	32*	1%	.
Clc1ccc(-c2nnc3c4ccccc4nc(N4CCOCC4)n23)cc1Cl	23	?	-11%	11	?	0%
Cc1cccc(COCC(Cc2ccccc2)N2CCN(C(=O)c3cc(Cl)cc(Cl)c3)CCC2=O)c1 (stereo not drawn)	18	15µM*	?	-1	?	?
Cc1cccc(NC(=S)NCCc2ccccc2)n1	21	?	?	6	?	?
COC(=O)C(C)Oc1ccc(-c2nccc(-c3ccc(F)cc3)n2)cc1 (stereo not drawn)	26	55%	-16%	-2	.	.
O=C(c1ccc2oc(CCc3ccccc3)nc2c1)N1CC[C@H](O)C1	85*	7.4µM*	147%	38*	.	.
C=CCOc1ccc(C2C(C#N)=C(N)N(Nc3ccccc3)C3=C2C(=O)CC(C)(C)C3)cc1OC (stereo not drawn)	4	8.3µM*	8.3µM*	5	?	?
O=C(NCc1ccc(N2CCCC2=O)cc1)NC1CCCCC1	8	?	-16%	1	-13%	-10%
COc1ccc(C2CC(=O)N3CN(c4ccccc4F)CSC3=C2C#N)cc1OC (stereo not drawn)	-26	7%	.	-6	-7%	.
COCCNC(=O)c1cn(C)c(=O)c2cc(OC)c(OC)cc12	4	8.3µM*	13%	-3	19%	1%
O=C(N/N=C/c1ccco1)c1cc(-c2ccc(Cl)cc2)n[nH]1	10	-14%	-15%	-3	16%[46.1 µM]	-28%
Cc1ccccc1Nc1nc(N)nc(COC(=O)c2ccc(S(=O)(=O)N(C)C)cc2)n1	-3	?	?	6	2%	-1%
Cc1cc(C(=O)C(C)Cl)c(C)n1Cc1ccco1 (stereo not drawn)	-7	3%	-14%	8	-22%[46.1 µM]	.
O=C(NCCc1ccccc1)c1ccc(Cl)nc1	60*	-27%	388%	33*	?	?
O=C(c1cc(-c2ccc(O)cc2)on1)N1CCN(c2ccc(F)cc2)CC1	5	45%	-14%	7	.	.
CCNc1oc(COc2ccccc2F)nc1C#N	107*	.	54%	26*	5%	21%
Oc1cc(Br)ccc1C=Nc1ccc(N2CCCCC2)cc1	34	8.3µM*	8.3µM*	10	.	.
Cc1nnc(N/N=C/c2cc([N+](=O)[O-])c(N3CCC(C)CC3)cc2N2CCC(C)CC2)n1N	24	.	5.9µM*	13	?	-5%
SMILES	Shiga inhibitor	Pf growth 96h	Pf growth 48h	CHX counter	Marburg entry inh	Lassa entry inh
COC(=O)C1CCN(c2cc(=O)n(-c3ccccc3Cl)c(=O)[nH]2)CC1	26	19%	6.6µM*	3	14%	17%
CCO[C@H]1OC(C(=O)NCc2nc3ccccc3[nH]2)=C[C@@H](c2ccccc2)[C@@H]1CCCO	-3	-7%	-3%	-2	.	.
CC(C)(C)C(=O)COC(=O)c1ccc(O)cc1	40*	-17%	-13%	11	25%[46.1 µM]	-3%
CCC(=O)[C@@]1(C)[C@H](C)C[C@@H]2[C@@H]3CCC4=CC(=O)C=C[C@@]4(C)[C@H]3[C@H](O)C[C@]21C	.	2.6µM*	2.6µM*	.	.	.
CC1CCCCN1S(=O)(=O)c1ccc(N(C(=O)c2cnccn2)C(C(=O)NC2CCCC2)c2cccs2)cc1 (stereo not drawn)	-5	?	13µM*	-4	-26%	?
Cc1cccc(Oc2ccccc2NC(=O)C2=COCCO2)c1	.	-28%	?	.	.	.
Fc1ccc(Cn2nnnc2C(c2cccs2)N2CCN(C3CCCCC3)CC2)cc1 (stereo not drawn)	55*	?	?	14*	.	.
CC(=O)/C(C#N)=C1\NC(=O)[C@@H](Cc2ccccc2)S1	.	.	.	.	2.5µM*	.
CCCn1c(SCC(=O)Nc2nonc2C)nnc1-c1ccoc1C	-4	0%	-6%	9	24%[46.1 µM]	-1%
CCOC(=O)c1oc2ccc(CNCCO)c(Cl)c2c1C	82*	?	58%	40*	?	-2%
O=C1CC(NS(=O)(=O)c2cccs2)CN1c1ccc(F)cc1 (stereo not drawn)	.	1%	14%	.	4%[46.1 µM]	-5%
O=Cc1ccc(OCC(=O)Nc2ccccc2C(F)(F)F)cc1	0	-1%	18%	25*	0%	?
O=C(NCCCc1nc2ccccc2n1Cc1ccccc1Cl)c1ccco1	.	.	.	.	5%[46.1 µM]	-11%[46.1 µM]
CCS(=O)(=O)N1CCc2cc(C(=O)Nc3cc(Cl)ccc3C)ccc21	.	.	.	.	3%[46.1 µM]	8%[46.1 µM]
CCN(CC)CCCNC(=O)c1cc(-c2ccc(Cl)c(Cl)c2)on1	-7	-21%	10µM*	-3	?	-20%
Clc1ccc(-c2ccn[nH]2)cc1	147*	?	149%	53*	.	.
O=C(NC1CCCCC1)C(c1cccnc1)N(C(=O)c1csnn1)c1ccccc1 (stereo not drawn)	-10	2%	-8%	-3	-1%[46.1 µM]	-1%[46.1 µM]
Cc1c(CC(=O)N2C[C@H]3C[C@@H](C2)c2cccc(=O)n2C3)c(=O)oc2cc(O)c(Cl)cc12	-6	68%	20%	-3	.	.
Cc1ccc(N2CC(=O)Nc3c(sc4nc(C)cc(C)c34)C2=O)cc1	-15	?	?	0	?	14%[46.1 µM]
Clc1cnc(N/N=C/c2cccs2)c(Cl)c1	128*	?	77%	36*	?	?
